Consider 67 molecules from ChEMBL document CHEMBL4513216, “Probing the Open Global Health Chemical Diversity Library for Multistage-Active Starting Points for Next-Generation Antimalarials” (ACS Infect Dis, 2020).

Each structure is given as a SMILES string. Hit rate of the full screen: of about 68,000 compounds, about 2,700 (4%) showed an effect of 50% or more. The sample holds strong results, similar compounds and a random draw of the others, so the mix is not that of the screen.

In this test the test system is Plasmodium berghei. The test can be described thus: Screen against P. berghei liver stage (PbLuc), transformed with Luciferase, at 2uM. Format: functional, HepG2. The settings on record: tested at 2 uM.
`CN(C)CCN1CC[C@@H]2O[C@@H](COCC(=O)N3CCCC3)CC[C@@H]21`: the INHIBITION is -30.82%. Consider `O=C1CN(C(=O)c2cc3c(F)cc(Br)cc3[nH]2)CCN1`, for which the INHIBITION is listed as -10%. `Cc1nc(CNC(=O)NC(C)c2ccc3c(c2)OCCO3)cs1` (configuration not stated): the INHIBITION is recorded as 21.69%.

As to `CCCn1cc(-c2cc(-c3c[nH]cn3)c(C#N)c(N)n2)c(C)n1`, the INHIBITION came to 38.15%. Under `COc1cc(NCCCSc2nnc(C)s2)ncn1` stands -29.43%; under `CCc1cc(=O)n(CC(=O)N2CCCC2)c(-c2ccc(F)cc2)n1`, 22.13%; under `CN(Cc1ccncc1)C1COC2(CCN(Cc3ccco3)CC2)C1` (configuration not stated), 45.36%. In the case of `CCOc1cccc(CCNC(=O)Cc2ccccc2O)n1`, the INHIBITION was determined as 76.82%. With `Cc1cc(CNc2ccc3nc(C)sc3c2)no1`, the INHIBITION turned out to be -32.33%. As for `CCC(CO)N(Cc1ccccn1)C(=O)c1ccc(C)c(Cl)c1` (configuration not stated), the INHIBITION is recorded as 42.48%. Regarding `Cc1cc2c(o1)CC(C)(C)CC2NC(=O)CNC(=O)C1CC1` (configuration not stated), the INHIBITION was -22.24%. In the case of `Cc1ccc(N2CCCC(N(C)Cc3cc(C)on3)C2)nn1` (configuration not stated), the INHIBITION is recorded as -1.21%. Consider `CN(Cc1ccc([S+](C)[O-])cc1)c1ccc(Cl)cn1` (configuration not stated), for which the INHIBITION is 45.82%.

In the case of `COCCN1CCCC1Cn1nc(C)cc1C` (configuration not stated), the INHIBITION was 17.98%. As for `Cc1ccccc1CN1CCC2(CC1)CN(S(=O)(=O)c1ccccc1)C2`, the INHIBITION is 43.51%. For `Cc1[nH]c2c(C)ccc(C)c2c1CC(=O)NCCNc1cccnc1`, the INHIBITION was 64.92%. As for `Cc1noc(C)c1-c1cccc(CC2CCN(C(=O)c3cc[nH]n3)C2)n1` (configuration not stated), the INHIBITION was -8.23%.

As for `Cc1cccc(=O)n1CCC(=O)N1CC[C@](C)(O)[C@H](C)C1`, the INHIBITION is recorded as -4.52%.

For `O=C(Cc1nc(-c2ccncc2)n[nH]1)NCCCN1CCOCC1`, the INHIBITION stood at 15.46%.

Regarding `Cn1cc(CN2CCC(F)(F)C3(CCN(c4ncccn4)C3)C2)cn1` (configuration not stated), the INHIBITION is reported as 11.54%. For `O=C(O)c1cc(-c2cc[nH]n2)cc(S(=O)(=O)N2CCCCCC2)c1`, the INHIBITION was 23.17%. As for `COc1c[nH]c(C(=O)Nc2nc(C)cs2)cc1=O`, the INHIBITION stood at 79.68%. Consider `Cc1ccc(S(=O)(=O)NCCNC(=O)c2cncnc2C)cc1`, for which the INHIBITION worked out at 55.25%.

Take `c1cnc(N2CCCC(NCc3ccc(-n4ccnc4)cc3)C2)nc1` (configuration not stated): the INHIBITION is 1.91%. For `Cc1nn(C)cc1Cn1c(=O)c(C)nc2ccccc21`, the INHIBITION is 21.57%. As to `Cc1nnc(NC(=O)CN2CCc3nn(C)c(=O)cc3C2)s1`, the INHIBITION was 23.27%.

As to `CN1CCN(Cc2cn3c(n2)CN(CC2CC2)CC3)CC1`, the INHIBITION is reported as 70.17%. With `COCCN(C)CC(=O)N1C[C@@H](NC(C)=O)[C@H](c2ccc(OC)cc2)C1`, the INHIBITION came to 53.13%.

On to `CCN1CCN(c2ncc3c(=O)n(Cc4ccco4)ccc3n2)CC1`, for which the INHIBITION is given as -20.72%. With `CCCNC(=O)N1CCN(Cc2cc(C)no2)CC1`, the INHIBITION is 26.4%. Under `CS(=O)(=O)N1CCC2(CC1)CC(NCc1ccco1)c1ccccc12` (configuration not stated) stands -9.53%; under `Cc1noc(-c2ccc(Oc3cccc(CN4CCCC4)c3F)nc2)n1`, -9.95%.

As to `Cc1nc(N2CCCC2)nc2c1CN(C(=O)NC(C)C)CC2`, the INHIBITION is given as 60.05%.

Regarding `CC(Cn1cccn1)n1cnc2ccc(F)cc2c1=O` (configuration not stated), the INHIBITION is recorded as 32.71%. With `O=C1NCCN(CC2CC2)C12CCN(Cc1ccco1)CC2`, the INHIBITION came to 61.9%.

With `CCOCC1CN(Cc2cnn(C)c2)Cc2ncn(C)c21` (configuration not stated), the INHIBITION was -20.41%. For the molecule `Cc1cc(C(=O)NC(C)Cc2cccc(Cl)c2)n(C)n1` (configuration not stated), the INHIBITION was found to be -16.65%. `COC(=O)c1cccc(S(=O)(=O)NC(=O)c2ccccc2F)c1`: the INHIBITION worked out at 0%. Under `CS(=O)(=O)Cc1nc(CN2CCOc3ccccc3C2)cs1` stands 33.9%.

On to `FC1(F)CCN(Cc2cccnc2)CC12CCN(c1ccccn1)C2` (configuration not stated), for which the INHIBITION is 3.35%. On to `CCN(c1ccc(C(=O)N2CCC(C)CC2)cc1)S(=O)(=O)CC`, for which the INHIBITION is on record as 9.63%. Regarding `Cn1c(C2CCCN2C(=O)CN2CSCC2=O)nc2ccccc21` (configuration not stated), the INHIBITION was -73.81%. In the case of `NC(=O)c1ccc(CNC(=O)Nc2cn[nH]c2)cc1`, the INHIBITION is 26.06%. On to `COc1nccc(C(F)(F)F)c1C(=O)O`, for which the INHIBITION stood at -16.59%. Regarding `Cc1ccc(CN(C(=O)NCC2CCS(=O)(=O)C2)C2CC2)o1` (configuration not stated), the INHIBITION is listed as 26.39%. The value for `Cc1ccc(NS(=O)(=O)c2c[nH]c3ncccc23)nc1` was -27.36%; that for `CCn1nnc2c1C(COCCN(C)C)CN(S(C)(=O)=O)C2` (configuration not stated) was 34.19%.

For `OCc1n[nH]c(-c2ccc(F)cc2)n1`, the INHIBITION amounted to 27.8%.

Consider `O=C(c1ccc(F)cc1F)N1CCN(C(=O)C2CCCCC2)CC1`, for which the INHIBITION is given as 16.54%. Under `O=S(=O)(CCNC1CCc2ncnn2C1)c1ccccc1` (configuration not stated) stands 11.18%; under `Cc1nn(C)c(N2CCOCC2)c1CNCc1ccccc1CO`, 50.18%. Under `CCc1cnc(N2CCCOC(CN3CCCC3)C2)nc1` (configuration not stated) stands -30.18%; under `Cc1ccc(C(=O)N2CCc3ncnc(C)c3CC2)o1`, 32.97%. Consider `COCCN1C[C@@H]2[C@@H](OC)CCN(C(=O)Cc3ccccc3)[C@@H]2C1`, for which the INHIBITION stood at 55.44%. `Cc1cc(C)nc(N2CCN(Cc3nccn3C)CC2)n1`: the INHIBITION is 5.78%.

On to `CCC(C)NC(=O)c1nnn(-c2cccc3c2CCN(C)C3)c1C` (configuration not stated), for which the INHIBITION was determined as -46.36%. `CCc1cc(CNC(=O)NCC(c2ccco2)N2CCCC2)[nH]n1` (configuration not stated): the INHIBITION came out at 42.11%. Under `CC(Cn1cccn1)NCc1nc(-c2cccnc2)no1` (configuration not stated) stands -15.36%; under `O=C(NCCCN1CCCCC1)c1ccc(-n2ccc3ccccc32)s1`, 13.64%; under `CC(Cn1ccnc1)NC(=O)N(C)Cc1ccsc1` (configuration not stated), 26.85%. In the case of `Cn1cc(CN2CCCN(C(=O)c3ccc4ccccc4n3)CC2)cn1`, the INHIBITION stood at 30.05%. `CS(=O)(=O)Cc1nc(CNc2c(F)cc(F)cc2F)cs1`: the INHIBITION is on record as 1.42%.

Turning to `CCN1CCN(CC(O)c2ccc(Br)cc2)CC1` (configuration not stated), the INHIBITION came to 63.46%. Under `O=C(c1cocn1)N1CCC2(CC1)CC(OCC1CC1)CO2` (configuration not stated) stands 1.33%. Regarding `CN(Cc1nnc(C2CC2)n1C)C1CCN(CCc2cnn(C)c2)C1` (configuration not stated), the INHIBITION came to 81.1%.

As for `CC(C)CN1CCC2(CCN(CC3CC3)CC2)C1=O`, the INHIBITION is reported as 16.25%.

Turning to `c1cnn(CC2CCCCN2Cc2noc(C3CC3)n2)c1` (configuration not stated), the INHIBITION was -10.47%.
